Source: PubChem (National Center for Advancing Translational Sciences (NCATS))
Shiga inhibitor: A qHTS for Small Molecule Inhibitors of Shiga Toxin | Vero cells, Shiga toxin protein synthesis inhibition reporter | inhibition, % at 38.7 µM | 290,000 compounds, 9.2% hits | AID 2315, 2010; in the data active = inhibition mostly above about 28%, no sharp cut-off; inactive = mostly below about 43%; also: 0% is about no effect
Cycloheximide cs: Cycloheximide Counterscreen for Small Molecule Inhibitors of Shiga Toxin; cell reporter, cycloheximide protein synthesis inhibition counterscreen; max response, %; 300,000 compounds, 12% hits; AID 2314, 2010; in the data active = max response mostly above about 13%, no sharp cut-off; inactive = mostly below about 14%; also: read at 38.3 µM for the half of the compounds with a filed dose; 0% is about no effect
SARS PLP yeast: qHTS of Yeast-based Assay for SARS-CoV PLP; S. cerevisiae expressing SARS-CoV PLpro, growth rescue; Potency, µM (highest dose often 32.9 µM), without a hit: top-dose activity, positive = growth rescue, most hits filed as activators; 330,000 compounds, 0.19% hits; also: potency is read from the fitted curve at half-maximal effect; 0% is about no effect; nearly all actives have a fitted effect of over 55% in size
NS1 function inh: qHTS Assay for Inhibitors of Influenza NS1 Protein Function. Potency, µM (top dose mostly 46.1 µM), inactives show top-dose activity, positive = more growth. 270,000 compounds, 0.4% hits. AID 2326, 2010; also: potency is read from the fitted curve at half-maximal effect; actives are rising curves; nearly all actives have a fitted effect of over 50% in size
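In this qHTS, NS1 from influenza A is expressed in budding yeast, where it slows growth. Cells are switched from glucose to 2% galactose medium (pH 6.0, -URA), treated with compound, and growth recovery is read at OD600.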
* = called active by the depositor; ? = inconclusive; . = no result given; + = active, no number. Shown are actives, neighbours in structure and some others; about 12% of the full set was active somewhere. Unless noted, calls follow the shape of the full dose curve.

SMILES | Shiga inhibitor | Cycloheximide cs | SARS PLP yeast | NS1 function inh
CC1CCCC(NC(=O)COC(=O)c2cccnc2Cl)C1C (configuration not stated) | . | . | 0.3% | .
O=C(NC(=S)Nc1ccccn1)c1cccc([N+](=O)[O-])c1 | 76.0* | 42.7* | 0.0% | -0.3%
CN1CCC(N(C)CC(=O)Nc2cccc(Oc3ccccc3)c2)CC1 | -10.0 | 1.8 | -2.3% | -7.9%
Cc1ccc(C)c(NC(=O)c2cc(-c3ccccc3O)n[nH]2)c1 | 58.6* | 28.9* | 0.0% | 1.8%
COc1cccc(N(CC(=O)N2CCCCCC2)S(C)(=O)=O)c1 | -2.5 | -3.0 | 9.3% | 12.0%
COc1ccc(NC(=S)c2ccc(N(C)C)cc2)cc1 | 57.7* | 54.1* | -5.1% | 14.4%
O=C(NCc1nc(-c2ccc(C(F)(F)F)cc2)no1)c1cccs1 | 17.7 | 8.2* | -8.2% | 2.6%
c1cc(-c2sc(-c3ccncc3)c(-c3ccncc3)c2-c2ccncc2)ccn1 | -4.7 | -6.0 | 0.5% | 0.0%
COCCCNC(=O)c1cccn2c(=O)c3cc4ccccc4cc3nc12 | 83.9* | 69.1* | -5.6% | 3.5%
COc1ccc(NC(=O)N2CCC(c3nc(-c4cccs4)no3)CC2)cc1 | 11.4 | 19.1* | -18.7% | -56.9%
CCC(=O)NC(/C=C/c1ccccc1)c1cc([N+](=O)[O-])c2cccnc2c1O (configuration not stated) | -16.9 | -7.2 | 2.24µM* | -1.4%
O=C(Nc1ccccc1F)NC1CCCCCCC1 | 98.1* | 57.3* | -9.4% | -42.3%
COc1ccc(OC)c(C(c2nnnn2CC2CCCO2)N2CCN(C3CCCC3)CC2)c1 (configuration not stated) | 20.3 | 3.6 | 3.98µM* | -2.8%
Cc1ccsc1/C=C/c1ccc2ccccc2n1 | 67.0* | 27.8* | -1.4% | -83.6%
FC(F)Oc1ccc(NC(=S)NCc2ccccc2)cc1 | 36.8* | 11.3* | -46.1% | -10.3%
CCOc1ccccc1OCCn1ncc2ccc(OC)c(OC)c2c1=O | 26.8 | 18.1* | 10.5% | -9.2%
COc1ccc(CC(=O)Nc2nnc(C)s2)cc1 | -25.2 | -3.1 | 0.5% | 1.9%
Cc1ccc(F)cc1NC(=O)c1sc2ncn(CC(=O)N3CCN(c4ccccn4)CC3)c(=O)c2c1C | -7.5 | -1.8 | -3.0% | 5.6%
Nc1nnc(SCc2ccc(F)cc2)s1 | 16.3 | 11.4 | . | 1.1%
CC1=C(CC(=O)c2ccc(Cl)cc2)C(=O)c2ccccc2C1=O | 61.3* | 26.7* | -14.1% | 28.9%
O=C1C2C3C=CC(CC3)C2C(=O)N1/N=C/c1c[nH]c2ccccc12 (configuration not stated) | 124.9* | 51.9* | -3.9% | .
COc1ccc(-n2ncc3c(N(C)C4CCCCC4)ncnc32)cc1 | 73.7* | 44.7* | -1.3% | 0.0%
COc1ccccc1CNCCCCCCNCCCCCCCCNCCCCCCNCc1ccccc1OC | . | . | . | -1.4%
COc1cccc(CN=C2Nc3ccccc3CS2)c1 | 77.1* | 54.1* | -0.8% | .
COc1cc(NC(=O)c2ccccc2Cl)ccc1NC(=O)c1ccco1 | 58.9 | 40.8* | 26.5% | -40.1%
SMILES | Shiga inhibitor | Cycloheximide cs | SARS PLP yeast | NS1 function inh
Cc1nnc(-c2ccc(N3CCOCC3)c([N+](=O)[O-])c2)o1 | . | . | 2.4% | .
COc1ccc(OC(C)C(=O)Nc2ccc(F)cc2F)cc1 (configuration not stated) | -6.0 | 0.2 | -3.2% | -8.4%
COc1ccc(NC(=O)Nc2cnccn2)cc1OC | 9.2 | 6.4 | 3.2% | 5.1%
CC(C)c1ccc(/C=N/NC(=O)C2CCCC2)cc1 | 88.1* | 80.1* | -9.4% | -23.0%
CC(=Nc1ccc(C)c(C)c1)C1=C(O)CSC1=O | 44.8 | 23.3* | -5.4% | -25.5%
CCOC(=O)N1CCN(C(=S)NC(=O)c2ccnn2C)CC1 | -15.2 | 5.6 | 22.8% | 10.4%
CN1CCN(NC(=O)c2cccs2)CC1 | -5.6 | -1.1 | 3.8% | .
C=CCOC(=O)c1sc(NC(=O)c2ccco2)nc1C | 127.9* | 27.9* | -3.1% | -28.8%
O=C(Cc1ccccc1)Nc1nc2ccccc2[nH]1 | 79.5* | 25.9* | 5.8% | -0.2%
O=C(N=Nc1ccc(NOC(=O)c2ccccc2Br)cc1)c1ccccc1O | 17.5 | 6.4 | 3.4% | .
O=C(COC(=O)c1cc2ccccc2cc1O)Nc1ccccc1F | . | . | 0.6% | .
CC1CCCCN1Cc1c(O)ccc2c(=O)c(-c3nc4ccccc4s3)coc12 (configuration not stated) | 60.5* | 28.1* | 0.1% | 3.0%
CN1CCN(C(=O)c2cc(COc3c(F)cccc3F)on2)CC1c1ccccc1 (configuration not stated) | 2.7 | -2.2 | 0.1% | -2.0%
CCOC(=O)c1ccc(NC(=O)COC(=O)c2cccc(Oc3ccccc3)c2)cc1 | 16.7 | -1.0 | 0.4% | -4.8%
COc1cc(-c2cc(-c3ccc(F)cc3)nc(N)c2C#N)ccc1O | -20.2 | 15.9 | -0.4% | -1.7%
Cc1[nH]c2ccccc2c1C(=O)C(=O)N1CCCc2ccccc21 | 63.7* | 50.1* | -37.9% | -1.5%
CC(=O)/C=C\c1ccccc1OC(=O)c1cc2ccccc2oc1=O | 1.9 | 11.1* | . | -11.8%
COC(=O)c1ccc(N2OC3(C)C=CC2CC3)cc1 (configuration not stated) | + | 56.1* | -13.6% | -5.4%
O=C(NCCN1CCOCC1)c1cnn2c(-c3ccccc3)cc(-c3ccccc3)nc12 | -26.9 | -2.6 | -3.5% | 7.5%
Cc1cc(Br)c2c(c1)=C(c1sc(N3CCCCCC3)nc1O)C(=O)N=2 | 63.3* | 16.9* | 2.8% | 0.9%
CC(OC(=O)/C=C/c1cccc(F)c1)C(=O)NC1CCCCC1C (configuration not stated) | -5.6 | 0.6 | -1.3% | 10.6%
O=C(Nc1cccc(Cl)c1)Nc1nccs1 | 98.4* | 69.0* | -6.1% | -86.6%
Cc1ccn2cc(-c3cccc(S(=O)(=O)N4CC(C)OC(C)C4)c3)nc2c1 (configuration not stated) | 3.8 | -1.0 | 3.4% | -5.3%
O=c1[nH]c(C2CCCN(S(=O)(=O)c3ccccc3)C2)nc2c1nnn2Cc1ccccc1F (configuration not stated) | -2.7 | -0.6 | 5.2% | -42.1%
COC(=O)c1ccc(COc2cc(C)cc3oc(=O)c4c(c23)CCCC4)o1 | -1.2 | 9.5 | -3.6% | -13.0%
SMILES | Shiga inhibitor | Cycloheximide cs | SARS PLP yeast | NS1 function inh
N/C(=N\OC(=O)COc1ccccc1)c1cccnc1 | -17.5 | 1.6 | 1.9% | 0.2%
COC(=O)/C(=C1/Oc2cc3c(cc2S1)OCO3)C(F)(F)F | -0.5 | 1.4 | -4.8% | 6.2%
C=CCNC(=S)Nc1cc(C)ccn1 | 21.3 | 18.1 | 24.4% | .
Nc1c(C(=O)Nc2nc3ccccc3s2)sc2nc(-c3cccs3)ccc12 | -5.1 | 11.7 | -8.4% | ?
O=C(O)[C@@H]1[C@H](C(=O)O)[C@H]2C(=O)C=C[C@H]1N2Cc1ccccc1 | . | . | . | -0.7%
COc1ccc2cc(C(c3nnnn3C3CCCC3)N3CCOCC3)c3nnnn3c2c1 (configuration not stated) | -10.7 | -4.1 | -0.5% | -2.6%
O=C(Cc1ccccc1)N/N=C/c1cc(Br)cs1 | 17.1 | 13.6* | -0.4% | -2.0%
O=C(Nc1ccc(Cl)cc1)N1CCC(c2nc(-c3cccs3)no2)CC1 | 49.1* | 24.0* | -10.2% | -51.6%
C=CCSc1nnc(NC(=O)C2CC(=O)N(Cc3ccc(C)cc3)C2)s1 (configuration not stated) | . | . | -3.0% | .
